“And” between values parts separate entries of the source, which are not always exact repeats. Identical values can stand only once. The source made the active and inactive calls. Rule as the data show it, unless noted: active = parasite load remaining mostly below about 12% (no sharp cut-off); inactive = mostly above about 10%.
Assays:
[1] = glutamate transport activators, MN-1 cells, MN-1 cell line (AID 1612); conditions: MN-1 motor neuron cells, stronger effect = higher value;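 also: tested at 1 µM final; 0% = mean of DMSO vehicle wells on each plate; positive means more glutamate uptake than control and negative means less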
[2] = GFP-Q80 aggregate reduction, neuronal-like cells, cell-based, NGF-treated PC12, GFPQ80 (AID 1614); conditions: PC12 NGF-treated GFP-polyQ80 inclusion reduction;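 also: lower means fewer inclusions and 0 means no inclusions at all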
[3] = 75Q-TubH aggregate inhibition, S. cerevisiae, yeast (AID 1616); conditions: S. cerevisiae 75Q-TubH polyglutamine aggregation suppression; stronger effect = higher value
[4] = P. berghei load reduction in hepatocytes – cell-based, HepG2, luciferase luminescence, HepG2 viability, primary screen (AID 624349);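 also: 100% = mean of DMSO negative control wells on the same plate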; conditions: P. berghei liver stage in HepG2, luciferase luminescence, concentration not given here; parasite load remaining: stronger effect = lower value; viability: measured here: HepG2 viability without parasites
[5] = Wnt pathway potentiators raising nuclear beta-catenin – imaging, WNT3A-conditioned medium, mouse C2C12, NPC library, primary screen (AID 1117326; in the data active = nuclear beta-catenin stimulation mostly above about 4.2%, no sharp cut-off; inactive = mostly below about 10%; also: reference of the scale not given here); conditions: stronger effect = higher value

NC(=O)NC(=O)Cc1ccccc1
glutamate uptake change [1]: -11.7% | inclusion score [2]: 2 | aggregation suppression score [3]: 1.17 | parasite load remaining [4]: 87.8% (inactive) and 56.5% (inactive) | viability [4]: 68% and 92% | nuclear beta-catenin stimulation ([5]; at 10 µM): 0.2% (inactive) | nuclear beta-catenin stimulation ([5]; stimulation, at 2 µM): -0.4%

CC(=O)NO
glutamate uptake change [1]: 11.3% | inclusion score [2]: 2 | aggregation suppression score [3]: 1.09 | parasite load remaining [4]: 102% (inactive) and 55.8% (inactive) | viability [4]: 71.8% and 93.7% | nuclear beta-catenin stimulation ([5]; at 10 µM): 0% (inactive) | nuclear beta-catenin stimulation ([5]; stimulation, at 2 µM): 0.9%

COc1ccc(CN(CCN(C)C)c2ncccn2)cc1
glutamate uptake change [1]: -15.6% | inclusion score [2]: 2 | aggregation suppression score [3]: 1.43 | parasite load remaining [4]: 161% (inactive) and 52.7% (inactive) | viability [4]: 86.2% and 91.9% | nuclear beta-catenin stimulation ([5]; at 10 µM): 1.3% (inactive) | nuclear beta-catenin stimulation ([5]; stimulation, at 2 µM): 2.3%

CCCCCC(C)N (configuration not stated)
glutamate uptake change [1]: 3.71% | inclusion score [2]: 2 | aggregation suppression score [3]: 0.962 | parasite load remaining [4]: 115% (inactive) and 42.4% (inactive) | viability [4]: 77.1% and 86.1% | nuclear beta-catenin stimulation ([5]; at 10 µM): 1.8% (inactive) | nuclear beta-catenin stimulation ([5]; stimulation, at 2 µM): 3.7%

O=C(O)P(=O)(O)O
glutamate uptake change [1]: -1.79% | inclusion score [2]: 2 | aggregation suppression score [3]: 1.5 | parasite load remaining [4]: 127% (inactive) and 15.8% (inactive) | viability [4]: 69.2% and 92.6% | nuclear beta-catenin stimulation ([5]; at 10 µM): 0.2% (inactive) | nuclear beta-catenin stimulation ([5]; stimulation, at 2 µM): -0.8%

CC(=O)NCCCCCC(=O)O
glutamate uptake change [1]: -9.11% | inclusion score [2]: 2 | aggregation suppression score [3]: 1.24 | parasite load remaining [4]: 132% (inactive) | viability [4]: 98.6% | nuclear beta-catenin stimulation ([5]; at 10 µM): 0.2% (inactive) | nuclear beta-catenin stimulation ([5]; stimulation, at 2 µM): 0.7%

COc1cccc(OC)c1C(=O)N[C@@H]1C(=O)N2[C@@H]1SC(C)(C)[C@@H]2C(=O)O
glutamate uptake change [1]: 17.4% | inclusion score [2]: 2 | aggregation suppression score [3]: 1.05 | parasite load remaining [4]: 72.2% (inactive) and 53.5% (inactive) | viability [4]: 72.9% and 91.1% | nuclear beta-catenin stimulation ([5]; at 10 µM): -0.9% (inactive) | nuclear beta-catenin stimulation ([5]; stimulation, at 2 µM): -1.1%

CC(=O)Nc1ccccc1
glutamate uptake change [1]: 3.38% and -12.1% | inclusion score [2]: 2 | aggregation suppression score [3]: 1.6 and 1.51 | parasite load remaining [4]: 92.8% (inactive) and 37.4% (inactive) | viability [4]: 71.9% and 93.5% | nuclear beta-catenin stimulation ([5]; at 10 µM): 5.2% (inactive) | nuclear beta-catenin stimulation ([5]; stimulation, at 2 µM): 1.4%

O=C(O)c1ccccc1O
glutamate uptake change [1]: 15.9% | inclusion score [2]: 2 | aggregation suppression score [3]: 0.863 | parasite load remaining [4]: 90.3% (inactive) and 39.7% (inactive) | viability [4]: 79.5% and 93.6% | nuclear beta-catenin stimulation ([5]; at 10 µM): 0.5% (inactive) | nuclear beta-catenin stimulation ([5]; stimulation, at 2 µM): -0.8%

Nc1nccs1
glutamate uptake change [1]: 28.6% | inclusion score [2]: 2 | aggregation suppression score [3]: 1.04 | parasite load remaining [4]: 56.3% (inactive) | viability [4]: 97.8% | nuclear beta-catenin stimulation ([5]; at 10 µM): -1.6% (inactive) | nuclear beta-catenin stimulation ([5]; stimulation, at 2 µM): 0.3%

O=C(N[C@H](CO)[C@H](O)c1ccc([N+](=O)[O-])cc1)C(Cl)Cl
glutamate uptake change [1]: 7.27% | inclusion score [2]: 2 | aggregation suppression score [3]: 1.2 | parasite load remaining [4]: 29.9% (inactive) and 25.5% (inactive) | viability [4]: 46.7% and 63% | nuclear beta-catenin stimulation ([5]; at 10 µM): -0.9% (inactive) | nuclear beta-catenin stimulation ([5]; stimulation, at 2 µM): -0.3%

CC(=O)OCC(COC(C)=O)OC(C)=O
glutamate uptake change [1]: -13.9% | inclusion score [2]: 2 | aggregation suppression score [3]: 1.25 | parasite load remaining [4]: 142% (inactive) and 56.1% (inactive) | viability [4]: 73.5% and 86.5% | nuclear beta-catenin stimulation ([5]; at 10 µM): 0.2% (inactive) | nuclear beta-catenin stimulation ([5]; stimulation, at 2 µM): 3.4%

O=C(O)c1ccc(S(=O)(=O)N(Cl)Cl)cc1
glutamate uptake change [1]: -1.46% | inclusion score [2]: 2 | aggregation suppression score [3]: 1.13 | parasite load remaining [4]: 101% (inactive) and 53.6% (inactive) | viability [4]: 75.7% and 97.7% | nuclear beta-catenin stimulation ([5]; at 10 µM): 0.3% (inactive) | nuclear beta-catenin stimulation ([5]; stimulation, at 2 µM): 1.7%

C=CCc1ccc(O)c(OC)c1
glutamate uptake change [1]: -8.45% | inclusion score [2]: 2 | aggregation suppression score [3]: 1.76 | parasite load remaining [4]: 91.2% (inactive) and 49.1% (inactive) | viability [4]: 77.2% and 96.4% | nuclear beta-catenin stimulation ([5]; at 10 µM): 1.1% (inactive) | nuclear beta-catenin stimulation ([5]; stimulation, at 2 µM): 4.6%

CCOC(N)=O
glutamate uptake change [1]: -13.5% | inclusion score [2]: 2 | aggregation suppression score [3]: 1.21 | parasite load remaining [4]: 148% (inactive) and 51.2% (inactive) | viability [4]: 85% and 96.6% | nuclear beta-catenin stimulation ([5]; at 10 µM): 2.6% (inactive) | nuclear beta-catenin stimulation ([5]; stimulation, at 2 µM): 7.1%

OC[C@H]1O[C@@H](O[C@@H]2[C@@H](CO)O[C@](O)(CO)[C@H]2O)[C@H](O)[C@@H](O)[C@H]1O
glutamate uptake change [1]: 8.9% | inclusion score [2]: 2 | aggregation suppression score [3]: 0.924 | parasite load remaining [4]: 106% (inactive) and 22.7% (inactive) | viability [4]: 76.4% and 96.6% | nuclear beta-catenin stimulation ([5]; at 10 µM): 2.4% (inactive) | nuclear beta-catenin stimulation ([5]; stimulation, at 2 µM): 1.6%

O=C(CCBr)N1CCN(C(=O)CCBr)CC1
glutamate uptake change [1]: 17.8% | inclusion score [2]: 2 | aggregation suppression score [3]: 0.931 | parasite load remaining [4]: 146% (inactive) and 41.7% (inactive) | viability [4]: 86.4% and 105% | nuclear beta-catenin stimulation ([5]; at 10 µM): 1.4% (inactive) | nuclear beta-catenin stimulation ([5]; stimulation, at 2 µM): 1.7%

CC1(C)S[C@@H]2[C@H](NC(=O)C(C(=O)O)c3ccccc3)C(=O)N2[C@H]1C(=O)O (some centres not stated)
glutamate uptake change [1]: 7.16% | inclusion score [2]: 2 | aggregation suppression score [3]: 1.65 | parasite load remaining [4]: 87.5% (inactive) and 61.7% (inactive) | viability [4]: 75.2% and 98.9% | nuclear beta-catenin stimulation ([5]; at 10 µM): -0.3% (inactive) | nuclear beta-catenin stimulation ([5]; stimulation, at 2 µM): -0.3%

CCCOc1ccc2nc(NC(=O)OC)[nH]c2c1
glutamate uptake change [1]: -36.6% | inclusion score [2]: 2 | aggregation suppression score [3]: 0.918 | parasite load remaining [4]: 150% (inactive) and 18.1% (inactive) and 53.4% (inactive) | viability [4]: 91% and 99.5% and 84% | nuclear beta-catenin stimulation ([5]; at 10 µM): 77% (active) | nuclear beta-catenin stimulation ([5]; stimulation, at 2 µM): 60.9%

Nc1ccc(C(=O)O)cc1
glutamate uptake change [1]: 15.6% | inclusion score [2]: 2 | aggregation suppression score [3]: 1.25 | parasite load remaining [4]: 102% (inactive) and 75.6% (inactive) | viability [4]: 74.3% and 91.3% | nuclear beta-catenin stimulation ([5]; at 10 µM): -0.9% (inactive) | nuclear beta-catenin stimulation ([5]; stimulation, at 2 µM): 0.3%

CN1CCCN=C1COC(=O)C(O)(c1ccccc1)C1CCCCC1 (configuration not stated)
glutamate uptake change [1]: 10.4% | inclusion score [2]: 2 | aggregation suppression score [3]: 1.26 | parasite load remaining [4]: 69.1% (inactive) and 57.9% (inactive) | viability [4]: 80.4% and 101% | nuclear beta-catenin stimulation ([5]; at 10 µM): 3% (inactive) | nuclear beta-catenin stimulation ([5]; stimulation, at 2 µM): 1.9%
